FMDV inh = blocks foot and mouth disease virus; actives 1.2% (n = 410,000); FMDV antiviral cell-based qHTS; Potency, µM (titrated, usually from 57.9 µM), inactives show top-dose activity change, negative = inhibition, hits mostly inhibitors; calls by dose curve; tested in HEK293T cells; note: read-out not given here; potency is the fitted concentration of half-maximal effect; % is set by controls: 0 for no effect and ±100 for the full control effect; nearly all actives have a fitted effect of over 45% in size
HCMV antiviral = blocks human cytomegalovirus replication | HFF cells, HCMV-luciferase reporter, 72 h; active compounds read low | activity change, negative = inhibition, % at 57.5 µM | actives 4.5% (n = 410,000) | AID 1259415; in the data active = activity change below about -60%; inconclusive = no clear call, values can overlap the other calls; inactive = above about -39%; note: % is set by controls: 0 for no effect and ±100 for the full control effect
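Two-dose cell screen: HFF monolayers treated with compounds and infected with luciferase-expressing HCMV at 1 PFU/cell, 72 h at 37C, then lysed for luciferase measurement.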
SARS PLP yeast = SARS-CoV PLP inhibition in yeast; S. cerevisiae expressing SARS-CoV PLpro, growth rescue; Potency, µM (doses to about 32.9 µM), without a hit: at the highest dose activity, positive = growth rescue, actives largely listed as activators; actives 0.19% (n = 330,000); calls by dose curve; note: potency is the fitted concentration of half-maximal effect; 0% is about no effect; nearly all actives have a fitted effect of over 55% in size
HCV inh = blocks hepatitis C virus; Huh7.5.1 HCVcc-Cre infection, luciferase reporter, 44 h; Potency, µM (top dose mostly 41.8 µM), for inactives: top-dose activity change, negative = inhibition, hits mostly inhibitors; actives 3.4% (n = 340,000); active = well fitted inhibition curve with a large enough effect; inconclusive = small, poorly fitted or top-dose-only effect, or another doubt; inactive = no such curve, though single readings can be large or run the other way; note: potency is the fitted concentration of half-maximal effect; % is set by controls: 0 for no effect and ±100 for the full control effect
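Reporter virus HCVcc-Cre (~0.5 moi) infects cells exposed to compound; seeding density 1,000 cells/well with 4 h settling beforehand. Luminescence, 15 sec read, taken 44 h post-infection following a 15 min RT substrate incubation.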
Lassa entry inh = Lassa virus entry inhibition; Lassa virus pseudotype entry inhibition, cell reporter; Potency, µM (doses to about 37.9 µM), without a hit: at the top dose activity change, negative = inhibition, usual class: inhibitors; actives 1.2% (n = 300,000); calls by dose curve; tested in HEK293 cells; note: potency is the fitted concentration of half-maximal effect; % is set by controls: 0 for no effect and ±100 for the full control effect; nearly all actives have a fitted effect of over 50% in size
MARV entry inh = inhibitors of Marburg virus binding or cell entry; actives 1.8% (n = 300,000); Potency, µM (highest dose often 37.8 µM), for the others: top-dose activity change, negative = inhibition, most hits filed as inhibitors; Marburg virus pseudotyped entry inhibition, cell reporter; calls by dose curve; tested in HEK293 cells; note: potency is the fitted concentration of half-maximal effect; % is set by controls: 0 for no effect and ±100 for the full control effect
Numbers without * were called inactive; ? = inconclusive; / = no result given; [ ] = remark or other dose. Most compounds without a hit are left out; they make up all but 8% or so of the library.

SMILES	FMDV inh	HCMV antiviral	SARS PLP yeast	HCV inh	Lassa entry inh	MARV entry inh
Cc1cccc(C)c1NC(=O)CCC(=O)N1Cc2ccccc2Oc2ncccc21	-5%	13	/	/	3%[46.1 µM]	/
NC(=O)Cc1ccccc1Oc1nccc(-c2c(-c3ccc(F)cc3)ncn2C2CCNCC2)n1	/	/	/	/	-16%	/
CC(=O)Nc1ccc(S(=O)(=O)Nc2ccc3c(c2)CCC3)cc1	1%	-60*	19%	?	-27%[46.1 µM]	?
Cc1ccc(NC(=S)N2CCC(c3ccccc3)C2)c(Cl)c1 (centres undefined)	2%	13	-5%	3%	10µM*	?
COc1cc(N2Cc3ccccc3C2)ccc1C=O	?	69	0%	-3%	?	7.9µM*
CCN(CC)C(=O)CSc1nc2cc3c(cc2c(=O)n1CCCC(=O)NCc1ccc(OC)cc1)OCO3	-2%	-14	2%	?	?	?
COC(=O)C[C@H]1SC(=O)NC1=O	/	/	/	/	/	0%
NC(=O)CC(NC(=O)Cc1cccc2ccccc12)c1ccc(NC2CCCCCCC2)c([N+](=O)[O-])c1 (centres undefined)	-9%	-62*	3%	20%	/	/
Cc1cc(S(=O)(=O)Nc2ccc(C(=O)N3CCN(C(=O)c4ccco4)CC3)cc2)ccc1F	-18%	-20	-13%	-25%	-24%	?
Cc1ccc(NC(=O)C(C)OC(=O)c2ccc(NS(=O)(=O)c3ccc(F)c(F)c3)cc2)cc1 (centres undefined)	?	-37	-9%	?	?	?
CCOC(=O)c1c(-c2ccccc2)csc1NC(=O)c1cc(-c2ccc(Cl)cc2)on1	-18%	-2	/	/	8%[46.1 µM]	1%[46.1 µM]
CCOc1ccc(NC(=O)CN(C)C(=O)C2CCN(c3ncnc4sc(C)c(C)c34)CC2)cc1OCC	?	-68*	8%	/	-11%	?
CCOC(=O)C1=CNS(=O)(=O)NC1c1cccc(O)c1 (centres undefined)	0%	-9	19%	-7%[8.37 µM]	/	/
Cc1ccccc1NC(=O)c1c(NC(=O)c2ccccc2)sc2c1CCC2	-7%	21	/	/	16%[46.1 µM]	/
COC(=O)c1cc(C(=O)OC)cc(N2C(=O)CC(NNC(=O)c3ccccc3Br)C2=O)c1 (centres undefined)	29%	33	1%	0%	6%	14%
CCOc1ccc(-n2c(C)cc(/C=N\NC(=O)CC(=O)NC3CCCCC3)c2C)cc1	-29%	-81*	-8%	-11%	?	?
COc1ccc(/C=C2\N=C(c3ccccc3Cl)NC2=O)cc1	53%	-73*	-3%	?	/	/
Fc1ccc(-n2nnnc2-c2ccccc2Cl)cc1	-7%	-67*	0%	21%	-26%[46.1 µM]	?
COc1ccc(OC)c(-n2nnnc2SCC(=O)Nc2ccc3c(c2)OCCO3)c1	/	1	-4%	?	1%	-18%
CCCCNC(=O)CCc1c(C)nc2nc(-c3cc(OC)cc(OC)c3)nn2c1C	-24%	-95*	1%[6.58 µM]	0%	1%	-3%
O=C(Nc1ccccc1)OCc1cnc(Cl)s1	-9%	-16	-1%	-1%	-19%[46.1 µM]	-17%[46.1 µM]
CN(C)S(=O)(=O)N1CCc2ccc(NC(=O)c3ccc(C(F)(F)F)cc3)cc2C1	?	?	0%	7.9µM*	/	/
Cc1cc(N=Nc2ccccc2C)ccc1N	31%	27	/	13µM*	-14%	-11%[46.1 µM]
Cc1ccc(S(=O)(=O)Oc2cccc(N3C(=O)C4CC=CCC4C3=O)c2)cc1 (centres undefined)	-19%	-5	1%	2%	?	0%
CC(=O)c1cc(-c2ccc(F)cc2)n(CCC(=O)Nc2nc3c(C)cccc3s2)c1C	0%	0	/	/	-21%[46.1 µM]	/
CCOc1ccc(/C=C/c2nc(C#N)c(N3CCCCC3)o2)cc1	-15%	-34	/	/	1%[46.1 µM]	12%[46.1 µM]
C=CCC[C@H](Cc1ccc(F)cc1)C(=O)OC[C@@H](NC(=O)[C@@H](CC=C)CC(=O)N(CCO)Cc1ccccc1)C(C)(C)C	?	11	5%	3.2µM*	/	/
Cc1cnc(C)c(-c2cc(F)cc3c2OC(CNC(=O)CN2CCCC2)C3)n1 (centres undefined)	-1%	/	/	/	/	/
CNC(=O)N(O)C1N(NC(=O)Nc2ccccc2)C(=S)SC1(C)C (centres undefined)	-7%	1	/	?	7%	?
O=[N+]([O-])c1ccc(Oc2ccc(F)cc2)c2ccncc12	?	-68*	-38%	?	-18%	2%

Source: PubChem BioAssay (National Center for Advancing Translational Sciences (NCATS))
